# Reference: PubChem BioAssay AID1159580 (chemical genetic matrix, 2015)
# In all, about 5,500 compounds went through this assay and about 2,000 (36%) were called active. Not shown: some 18% with an inconclusive outcome. Some of the results follow. Unmarked numbers belong to inactive results. Rule as the data show it: active = normalized growth mostly below about 0.91 (no sharp cut-off); inconclusive = no clear call, values can overlap the other calls; inactive = mostly above about 0.92.
# Assay: chemical genetic growth profiling, strain panel (AID 1159580);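 also: tested at 20 µM; growth read once vehicle control cultures reached saturation at 30 °C; 1 = growth at the plate median or of vehicle wells; lower values mean less growth of the strain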
# Conditions: S. cerevisiae deletion strains, growth OD
# [1] = locus YHR030C, strain SLT2, active compounds read low
# [2] = locus YHR079C, strain IRE1, active compounds read low
# [3] = locus YJL095W, strain BCK1, active compounds read low
# [4] = locus YJR066W, strain TOR1, active compounds read low
# [5] = locus YLR113W, strain HOG1, active compounds read low
# [6] = locus YNL183C, strain NPR1, active compounds read low
# [7] = locus YOR231W, strain MKK1, active compounds read low
# [8] = locus YPL256C, strain CLN2, active compounds read low
compound,measurement,setting,value
COc1cccc([C@]2(O)CCCC[C@H]2CN(C)C)c1,normalized growth,"locus YAL021C, strain ccr4, active compounds read low",0.964
same,normalized growth,"locus YAL026C, strain drs2, active compounds read low",0.968
same,normalized growth,"locus YAL030W, strain snc1, active compounds read low",0.947
same,normalized growth,"locus YBL061C, strain skt5, active compounds read low",0.968
same,normalized growth,"locus YBR009C, strain hhf1, active compounds read low",0.965
same,normalized growth,"locus YBR023C, strain chs3, active compounds read low",0.977
same,normalized growth,"locus YBR171W, strain sec66, active compounds read low",0.962
same,normalized growth,"locus YBR231C, strain swc5, active compounds read low",0.99
same,normalized growth,"locus YBR279W, strain paf1, active compounds read low",0.975
same,normalized growth,"locus YCL011C, strain gbp2, active compounds read low",0.972
same,normalized growth,"locus YCL016C, strain dcc1, active compounds read low",0.973
same,normalized growth,"locus YCL061C, strain MRC1, active compounds read low",0.987
same,normalized growth,"locus YCL069W, strain vba3, active compounds read low",0.967
same,normalized growth,"locus YCR088W, strain abp1, active compounds read low",0.973
same,normalized growth,"locus YDL005C, strain med2, active compounds read low",0.965
same,normalized growth,"locus YDL040C, strain nat1, active compounds read low",0.978
same,normalized growth,"locus YDR001C, strain nth1, active compounds read low",0.963
same,normalized growth,"locus YDR069C, strain doa4, active compounds read low",0.958
same,normalized growth,"locus YDR137W, strain rgp1, active compounds read low",0.942
same,normalized growth,"locus YDR159W, strain sac3, active compounds read low",0.932
same,normalized growth,"locus YDR195W, strain ref2",0.956
same,normalized growth,"locus YDR297W, strain sur2, active compounds read low",0.966
same,normalized growth,"locus YDR334W, strain swr1, active compounds read low",0.928
same,normalized growth,"locus YDR335W, strain msn5, active compounds read low",0.958
same,normalized growth,"locus YDR392W, strain spt3, active compounds read low",0.973
same,normalized growth,"locus YEL003W, strain gim4, active compounds read low",0.971
same,normalized growth,"locus YEL037C, strain rad23, active compounds read low",0.982
same,normalized growth,"locus YEL061C, strain CIN8 (second series), active compounds read low",0.968
same,normalized growth,"locus YER015W, strain faa2, active compounds read low",0.973
same,normalized growth,"locus YER016W, strain bim1, active compounds read low",0.978
same,normalized growth,"locus YER111C, strain swi4, active compounds read low",0.974
same,normalized growth,"locus YER155C, strain BEM2 (second series), active compounds read low",0.97
same,normalized growth,"locus YFR010W, strain ubp6, active compounds read low",0.955
same,normalized growth,"locus YGL167C, strain pmr1, active compounds read low",0.967
same,normalized growth,"locus YGL173C, strain kem1, active compounds read low",0.952
same,normalized growth,"locus YGL227W, strain vid30, active compounds read low",0.963
same,normalized growth,"locus YGL240W, strain doc1, active compounds read low",0.947
same,normalized growth,"locus YGL253W, strain hxk2, active compounds read low",0.988
same,normalized growth,"locus YHR013C, strain ard1, active compounds read low",0.937
same,normalized growth,"locus YHR027C, strain rpn1, active compounds read low",0.959
same,normalized growth,[1],0.969
same,normalized growth,[2],0.963
same,normalized growth,"locus YHR142W, strain chs7, active compounds read low",0.951
same,normalized growth,"locus YJL092W, strain hpr5, active compounds read low",0.982
same,normalized growth,"locus YJL095W, strain BCK1 (second series), active compounds read low",0.962
same,normalized growth,[3],1.01
same,normalized growth,"locus YJL115W, strain asf1, active compounds read low",0.956
same,normalized growth,"locus YJL129C, strain trk1, active compounds read low",0.983
same,normalized growth,"locus YJL154C, strain vps35, active compounds read low",0.959
same,normalized growth,"locus YJL164C, strain tpk1, active compounds read low",0.981
same,normalized growth,"locus YJL166W, strain qcr8, active compounds read low",0.968
same,normalized growth,"locus YJL187C, strain SWE1, active compounds read low",0.973
same,normalized growth,[4],0.935
same,normalized growth,"locus YKL160W, strain elf1, active compounds read low",0.981
same,normalized growth,"locus YKR026C, strain gcn3, active compounds read low",0.977
same,normalized growth,"locus YKR091W, strain srl3, active compounds read low",0.98
same,normalized growth,"locus YLL001W, strain dnm1, active compounds read low",0.981
same,normalized growth,"locus YLL026W, active compounds read low",0.949
same,normalized growth,"locus YLL041C, strain sdh2, active compounds read low",0.971
same,normalized growth,"locus YLR027C, strain aat2, active compounds read low",0.944
same,normalized growth,[5],0.981
same,normalized growth,"locus YLR221C, strain rsa3, active compounds read low",0.971
same,normalized growth,"locus YLR258W, strain gsy2, active compounds read low",0.971
same,normalized growth,"locus YLR262C, strain YPT6 (second series), active compounds read low",0.962
same,normalized growth,"locus YLR320W, strain mms22, active compounds read low",0.964
same,normalized growth,"locus YLR342W, strain FKS1, active compounds read low",0.99
same,normalized growth,"locus YLR357W, strain rsc2, active compounds read low",0.997
same,normalized growth,"locus YLR370C, strain arc18, active compounds read low",0.974
same,normalized growth,"locus YLR384C, strain iki3, active compounds read low",0.974
same,normalized growth,"locus YML120C, strain ndi1, active compounds read low",0.979
same,normalized growth,"locus YMR058W, strain fet3, active compounds read low",0.978
same,normalized growth,"locus YMR125W, strain sto1, active compounds read low",0.963
same,normalized growth,"locus YMR129W, active compounds read low",0.987
same,normalized growth,"locus YMR205C, strain PFK2, active compounds read low",0.961
same,normalized growth,"locus YMR231W, strain pep5, active compounds read low",0.967
same,normalized growth,"locus YNL071W, strain lat1, active compounds read low",0.98
same,normalized growth,[6],0.941
same,normalized growth,"locus YNL209W, strain ssb2, active compounds read low",0.966
same,normalized growth,"locus YNL248C, strain rpa49, active compounds read low",0.989
same,normalized growth,"locus YNL322C, strain KRE1 (second series), active compounds read low",0.97
same,normalized growth,"locus YNR049C, strain mso1, active compounds read low",0.969
same,normalized growth,"locus YOR001W, strain rrp6, active compounds read low",0.968
same,normalized growth,"locus YOR070C, strain gyp1, active compounds read low",0.978
same,normalized growth,"locus YOR080W, strain dia2, active compounds read low",0.969
same,normalized growth,"locus YOR083W, strain WHI5, active compounds read low",0.968
same,normalized growth,"locus YOR106W, strain vam3, active compounds read low",0.969
same,normalized growth,[7],0.96
same,normalized growth,"locus YOR265W, strain rbl2, active compounds read low",0.978
same,normalized growth,"locus YOR270C, strain vph1, active compounds read low",0.945
same,normalized growth,"locus YOR290C, strain snf2, active compounds read low",0.966
same,normalized growth,"locus YPL051W, strain arl3, active compounds read low",0.987
same,normalized growth,"locus YPL078C, strain atp4, active compounds read low",0.968
same,normalized growth,"locus YPL106C, strain sse1, active compounds read low",0.916
same,normalized growth,"locus YPL240C, strain hsp82, active compounds read low",0.974
same,normalized growth,[8],0.978
Cn1cncc1S(=O)(=O)/C(C#N)=C/c1ccccc1Sc1ccc(Cl)cc1,normalized growth,"locus YAR019C, strain CDC15, active compounds read low",0.987
same,normalized growth,"locus YBL105C, strain PKC1, active compounds read low",0.973
same,normalized growth,"locus YBR135W, strain CKS1, active compounds read low",0.975
same,normalized growth,"locus YBR136W, strain MEC1, active compounds read low",0.972
same,normalized growth,"locus YBR160W, strain CDC28, active compounds read low",0.983
same,normalized growth,"locus YDL017W, strain CDC7, active compounds read low",0.976
same,normalized growth,"locus YDL028C, strain MPS1, active compounds read low",0.979
same,normalized growth,"locus YDL101C, strain DUN1, active compounds read low",0.976
same,normalized growth,"locus YDL108W, strain KIN28, active compounds read low",0.979
same,normalized growth,"locus YDL132W, strain cdc53, active compounds read low",0.97
same,normalized growth,"locus YDL214C, strain PRR2, active compounds read low",0.771
same,normalized growth,"locus YDR052C, strain DBF4, active compounds read low",0.983
same,normalized growth,"locus YDR054C, strain cdc34, active compounds read low",0.982
same,normalized growth,"locus YDR226W, strain ADK1, active compounds read low",0.962
same,normalized growth,"locus YDR477W, strain SNF1, active compounds read low",0.773
same,normalized growth,"locus YER123W, strain YCK3, active compounds read low",0.729
same,normalized growth,"locus YER133W, strain GLC7, active compounds read low",0.786
same,normalized growth,"locus YFL009W, strain cdc4, active compounds read low",0.971
same,normalized growth,"locus YFL029C, strain CAK1, active compounds read low",0.984
same,normalized growth,"locus YFR003C, strain YPI1, active compounds read low",0.98
same,normalized growth,"locus YFR019W, strain FAB1, active compounds read low",0.75 (active)
same,normalized growth,"locus YFR028C, strain CDC14, active compounds read low",0.969
same,normalized growth,"locus YGR040W, strain KSS1, active compounds read low",0.752
same,normalized growth,"locus YGR052W, strain FMP48, active compounds read low",0.713
same,normalized growth,"locus YGR092W, strain DBF2, active compounds read low",0.619
same,normalized growth,[1],0.368 (active)
same,normalized growth,[2],0.668
same,normalized growth,"locus YHR082C, strain KSP1, active compounds read low",0.6 (active)
same,normalized growth,"locus YHR205W, strain SCH9, active compounds read low",0.617
same,normalized growth,"locus YIL147C, strain SLN1, active compounds read low",0.973
same,normalized growth,[3],0.726
same,normalized growth,"locus YJL128C, strain PBS2, active compounds read low",0.944
same,normalized growth,"locus YJL157C, strain FAR1, active compounds read low",0.723
same,normalized growth,"locus YJR016C, strain ILV3, active compounds read low",0.982
same,normalized growth,"locus YJR066W, strain TOR1 (second series), active compounds read low",0.771
same,normalized growth,[4],0.678
same,normalized growth,"locus YKL048C, strain ELM1, active compounds read low",0.845
same,normalized growth,"locus YKL067W, strain YNK1, active compounds read low",0.854
same,normalized growth,"locus YKL101W, strain HSL1, active compounds read low",0.828
same,normalized growth,"locus YKL193C, strain SDS22, active compounds read low",0.976
same,normalized growth,"locus YKL203C, strain TOR2, active compounds read low",0.815
same,normalized growth,[5],0.81 (active)
same,normalized growth,"locus YLR133W, strain CKI1, active compounds read low",0.73 (active)
same,normalized growth,"locus YLR403W, strain SFP1, active compounds read low",0.619 (active)
same,normalized growth,"locus YML070W, strain DAK1, active compounds read low",0.8
same,normalized growth,"locus YMR001C, strain CDC5, active compounds read low",0.971
same,normalized growth,"locus YMR205C, strain PFK2 (second series), active compounds read low",0.829
same,normalized growth,"locus YMR277W, strain FCP1, active compounds read low",0.973
same,normalized growth,"locus YNL006W, strain LST8, active compounds read low",0.984
same,normalized growth,"locus YNL020C, strain ARK1, active compounds read low",0.716
same,normalized growth,"locus YNL161W, strain CBK1, active compounds read low",0.978
same,normalized growth,[6],0.807
same,normalized growth,"locus YNL207W, strain RIO2, active compounds read low",0.971
same,normalized growth,"locus YNL222W, strain SSU72, active compounds read low",0.98
same,normalized growth,"locus YNL307C, strain MCK1 (second series), active compounds read low",0.681
same,normalized growth,"locus YOL078W, strain AVO1, active compounds read low",0.966
same,normalized growth,"locus YOL136C, strain PFK27, active compounds read low",0.674 (active)
same,normalized growth,"locus YOR061W, strain CKA2, active compounds read low",0.758
same,normalized growth,"locus YOR119C, strain RIO1, active compounds read low",0.776
same,normalized growth,[7],0.794
same,normalized growth,"locus YOR329C, strain SCD5, active compounds read low",0.978
same,normalized growth,"locus YPL031C, strain PHO85, active compounds read low",0.743
same,normalized growth,"locus YPL153C, strain RAD53, active compounds read low",0.798
same,normalized growth,"locus YPL204W, strain HRR25, active compounds read low",0.699
same,normalized growth,"locus YPL209C, strain IPL1, active compounds read low",0.975
same,normalized growth,[8],0.73 (active)
same,normalized growth,"locus YPR025C, strain CCL1, active compounds read low",0.977
same,normalized growth,"locus YPR106W, strain ISR1, active compounds read low",0.981
same,normalized growth,"locus YPR111W, strain DBF20, active compounds read low",0.962
same,normalized growth,"strain NNK1, active compounds read low",0.967
same,normalized growth,"strain TSCII, active compounds read low",0.974
